According to ChEMBL document CHEMBL2218924, “A broad activity screen in support of a chemogenomic map for kinase signalling research and drug discovery” (Biochem J, 2013):

Legend:
[1] = target: Serine/threonine-protein kinase WNK2 (Homo sapiens) (UniProt Q9Y3S1); conditions: at 10 µM
[2] = target: Serine/threonine-protein kinase WNK3 (Homo sapiens) (UniProt Q9BYP7); conditions: at 1 µM
[3] = target: Serine/threonine-protein kinase WNK3 (Homo sapiens) (UniProt Q9BYP7); conditions: at 10 µM
[4] = target: T1, Tyrosine-protein kinase ZAP-70 (Homo sapiens) (UniProt P43403); conditions: at 1 µM
T1 sequence (whole entry): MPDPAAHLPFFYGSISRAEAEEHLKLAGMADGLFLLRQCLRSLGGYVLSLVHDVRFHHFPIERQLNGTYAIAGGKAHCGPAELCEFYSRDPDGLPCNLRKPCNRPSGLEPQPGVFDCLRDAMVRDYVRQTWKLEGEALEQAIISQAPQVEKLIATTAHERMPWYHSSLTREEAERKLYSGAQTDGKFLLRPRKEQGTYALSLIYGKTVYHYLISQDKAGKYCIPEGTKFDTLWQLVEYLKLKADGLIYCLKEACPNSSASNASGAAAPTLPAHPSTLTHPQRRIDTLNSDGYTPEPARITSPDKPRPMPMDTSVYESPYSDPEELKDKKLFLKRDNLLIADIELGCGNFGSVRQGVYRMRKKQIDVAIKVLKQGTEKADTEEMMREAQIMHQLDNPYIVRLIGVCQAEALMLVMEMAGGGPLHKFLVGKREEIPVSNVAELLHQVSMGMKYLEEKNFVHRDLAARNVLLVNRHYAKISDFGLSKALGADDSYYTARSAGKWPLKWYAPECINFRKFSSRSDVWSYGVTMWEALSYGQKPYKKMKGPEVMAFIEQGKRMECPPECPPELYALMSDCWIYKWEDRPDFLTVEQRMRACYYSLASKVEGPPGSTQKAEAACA

[5] = target: RAF proto-oncogene serine/threonine-protein kinase (Homo sapiens) (UniProt P04049); conditions: at 1 µM
Chain of RAF proto-oncogene serine/threonine-protein kinase (Homo sapiens) (P04049 whole entry): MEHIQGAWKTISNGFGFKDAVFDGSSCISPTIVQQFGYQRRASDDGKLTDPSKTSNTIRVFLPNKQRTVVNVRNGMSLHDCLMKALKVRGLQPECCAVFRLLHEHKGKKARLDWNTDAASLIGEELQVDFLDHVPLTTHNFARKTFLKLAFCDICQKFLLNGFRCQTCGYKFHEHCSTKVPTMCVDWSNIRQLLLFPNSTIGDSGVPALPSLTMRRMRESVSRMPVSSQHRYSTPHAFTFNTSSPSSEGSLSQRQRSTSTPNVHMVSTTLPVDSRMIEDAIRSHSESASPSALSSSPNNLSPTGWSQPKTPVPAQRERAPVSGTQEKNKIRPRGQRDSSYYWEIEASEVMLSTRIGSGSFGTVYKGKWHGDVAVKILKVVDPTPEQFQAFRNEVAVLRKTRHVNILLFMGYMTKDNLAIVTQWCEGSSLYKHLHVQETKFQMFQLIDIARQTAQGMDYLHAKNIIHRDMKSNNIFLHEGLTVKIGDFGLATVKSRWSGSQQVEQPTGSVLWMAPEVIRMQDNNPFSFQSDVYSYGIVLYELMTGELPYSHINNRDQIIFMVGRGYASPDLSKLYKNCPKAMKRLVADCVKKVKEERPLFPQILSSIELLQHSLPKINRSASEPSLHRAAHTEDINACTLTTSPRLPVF

[6] = target: RAF proto-oncogene serine/threonine-protein kinase (Homo sapiens) (UniProt P04049); conditions: at 10 µM
[7] = target: Tyrosine-protein kinase Yes (Homo sapiens) (UniProt P07947); conditions: at 1 µM
Chain of Tyrosine-protein kinase Yes (Homo sapiens) (P07947 2-543 limits assumed): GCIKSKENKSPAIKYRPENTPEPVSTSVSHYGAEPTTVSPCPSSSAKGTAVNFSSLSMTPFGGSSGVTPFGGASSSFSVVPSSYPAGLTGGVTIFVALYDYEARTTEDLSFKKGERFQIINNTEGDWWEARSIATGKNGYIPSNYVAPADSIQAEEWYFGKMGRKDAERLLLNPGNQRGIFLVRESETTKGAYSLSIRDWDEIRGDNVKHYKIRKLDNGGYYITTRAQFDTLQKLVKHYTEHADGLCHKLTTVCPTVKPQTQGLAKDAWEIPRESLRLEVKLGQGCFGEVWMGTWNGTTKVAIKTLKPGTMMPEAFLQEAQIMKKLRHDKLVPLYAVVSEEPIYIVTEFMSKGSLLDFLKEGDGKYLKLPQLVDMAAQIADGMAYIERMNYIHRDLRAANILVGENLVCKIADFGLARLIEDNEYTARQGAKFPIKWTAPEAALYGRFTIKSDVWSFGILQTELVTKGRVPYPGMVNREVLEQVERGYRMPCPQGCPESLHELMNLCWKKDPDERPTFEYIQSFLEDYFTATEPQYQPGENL

[8] = target: Tyrosine-protein kinase Yes (Homo sapiens) (UniProt P07947); conditions: at 10 µM
[9] = target: Death-associated protein kinase 3 (Homo sapiens) (UniProt O43293); conditions: at 1 µM
Chain of Death-associated protein kinase 3 (Homo sapiens) (O43293 whole entry, looked up): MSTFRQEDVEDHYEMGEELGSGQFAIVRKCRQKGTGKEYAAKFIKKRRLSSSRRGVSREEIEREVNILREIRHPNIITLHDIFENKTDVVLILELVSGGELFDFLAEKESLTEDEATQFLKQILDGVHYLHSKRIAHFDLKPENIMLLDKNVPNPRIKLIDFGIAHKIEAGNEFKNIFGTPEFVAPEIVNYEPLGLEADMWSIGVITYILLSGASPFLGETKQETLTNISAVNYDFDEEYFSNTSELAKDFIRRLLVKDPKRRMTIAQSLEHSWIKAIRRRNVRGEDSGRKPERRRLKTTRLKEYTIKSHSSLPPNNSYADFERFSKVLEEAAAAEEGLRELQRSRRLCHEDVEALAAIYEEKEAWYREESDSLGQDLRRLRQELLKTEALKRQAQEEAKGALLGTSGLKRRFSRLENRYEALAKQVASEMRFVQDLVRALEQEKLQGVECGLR

[10] = target: Death-associated protein kinase 3 (Homo sapiens) (UniProt O43293); conditions: at 10 µM

Chain of Serine/threonine-protein kinase WNK2 (Homo sapiens) (Q9Y3S1 whole entry): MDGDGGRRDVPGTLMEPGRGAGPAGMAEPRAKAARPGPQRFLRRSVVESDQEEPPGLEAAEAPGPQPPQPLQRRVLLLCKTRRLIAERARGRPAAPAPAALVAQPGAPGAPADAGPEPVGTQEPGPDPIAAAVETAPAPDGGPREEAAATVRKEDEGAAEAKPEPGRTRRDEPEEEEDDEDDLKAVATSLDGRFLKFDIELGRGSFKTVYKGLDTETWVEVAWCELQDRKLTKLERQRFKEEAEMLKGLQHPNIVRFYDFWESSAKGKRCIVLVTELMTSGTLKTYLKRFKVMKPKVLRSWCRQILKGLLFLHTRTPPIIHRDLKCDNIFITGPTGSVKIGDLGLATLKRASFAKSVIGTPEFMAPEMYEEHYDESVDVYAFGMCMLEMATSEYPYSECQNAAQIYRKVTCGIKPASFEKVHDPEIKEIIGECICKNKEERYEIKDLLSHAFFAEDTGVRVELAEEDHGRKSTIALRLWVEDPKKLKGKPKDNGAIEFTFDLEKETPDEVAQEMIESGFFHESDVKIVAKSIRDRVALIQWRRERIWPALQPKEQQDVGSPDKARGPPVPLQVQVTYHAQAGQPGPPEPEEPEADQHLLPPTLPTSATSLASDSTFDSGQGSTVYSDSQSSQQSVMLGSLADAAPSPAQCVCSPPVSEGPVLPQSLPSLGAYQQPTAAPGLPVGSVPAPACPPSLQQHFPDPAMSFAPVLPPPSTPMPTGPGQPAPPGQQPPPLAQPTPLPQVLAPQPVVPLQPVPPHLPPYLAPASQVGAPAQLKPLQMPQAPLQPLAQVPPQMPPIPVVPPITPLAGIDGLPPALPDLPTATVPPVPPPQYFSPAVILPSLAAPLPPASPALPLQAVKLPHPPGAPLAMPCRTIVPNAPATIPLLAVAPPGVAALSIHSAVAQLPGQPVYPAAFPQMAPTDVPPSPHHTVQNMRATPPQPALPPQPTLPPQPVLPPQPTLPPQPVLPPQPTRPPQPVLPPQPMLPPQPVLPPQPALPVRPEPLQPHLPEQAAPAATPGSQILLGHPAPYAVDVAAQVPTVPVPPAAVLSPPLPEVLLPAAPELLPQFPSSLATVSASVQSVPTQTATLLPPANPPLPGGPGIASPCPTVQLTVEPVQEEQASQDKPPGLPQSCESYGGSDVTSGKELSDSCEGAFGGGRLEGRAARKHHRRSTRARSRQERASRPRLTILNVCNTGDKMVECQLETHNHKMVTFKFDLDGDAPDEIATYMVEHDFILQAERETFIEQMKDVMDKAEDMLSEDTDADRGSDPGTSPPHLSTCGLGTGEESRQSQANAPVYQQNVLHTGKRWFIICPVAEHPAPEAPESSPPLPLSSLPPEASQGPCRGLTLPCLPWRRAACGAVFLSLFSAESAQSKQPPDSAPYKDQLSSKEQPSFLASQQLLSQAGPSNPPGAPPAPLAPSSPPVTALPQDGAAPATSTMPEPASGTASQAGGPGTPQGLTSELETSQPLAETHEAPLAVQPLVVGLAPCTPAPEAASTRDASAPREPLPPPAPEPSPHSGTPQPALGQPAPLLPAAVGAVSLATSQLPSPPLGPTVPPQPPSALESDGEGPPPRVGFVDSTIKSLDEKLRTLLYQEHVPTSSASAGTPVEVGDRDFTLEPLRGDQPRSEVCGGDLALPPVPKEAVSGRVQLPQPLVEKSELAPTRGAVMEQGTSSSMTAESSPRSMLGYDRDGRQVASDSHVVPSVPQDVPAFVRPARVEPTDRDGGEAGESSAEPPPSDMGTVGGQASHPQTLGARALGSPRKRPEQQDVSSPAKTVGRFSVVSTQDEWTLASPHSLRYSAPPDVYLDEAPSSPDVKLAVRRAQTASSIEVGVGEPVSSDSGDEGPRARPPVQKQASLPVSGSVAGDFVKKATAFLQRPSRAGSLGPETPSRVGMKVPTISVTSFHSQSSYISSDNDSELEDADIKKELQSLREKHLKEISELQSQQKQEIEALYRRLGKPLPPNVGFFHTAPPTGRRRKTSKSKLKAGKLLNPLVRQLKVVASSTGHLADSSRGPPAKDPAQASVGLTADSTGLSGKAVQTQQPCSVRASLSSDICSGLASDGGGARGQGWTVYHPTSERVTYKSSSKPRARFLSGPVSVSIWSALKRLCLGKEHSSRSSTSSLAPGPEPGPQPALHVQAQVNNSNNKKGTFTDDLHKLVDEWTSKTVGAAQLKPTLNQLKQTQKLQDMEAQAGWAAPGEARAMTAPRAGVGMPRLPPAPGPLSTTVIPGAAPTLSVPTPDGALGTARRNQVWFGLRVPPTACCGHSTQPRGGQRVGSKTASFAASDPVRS

## NC(=O)c1ccc(-c2nc(-c3ccc4c(c3)OCCO4)c(-c3ccccn3)[nH]2)cc1
[1]
  residual activity: 96%
[2]
  residual activity: 123% (inactive)
[3]
  residual activity: 98%
[4]
  residual activity: 88%
[5]
  residual activity: 85%
[6]
  residual activity: 55%

## Nc1nc(Nc2ccc(S(N)(=O)=O)cc2)nn1C(=O)c1c(F)cccc1F
[1]
  residual activity: 82%
[2]
  residual activity: 100% (inactive)
[3]
  residual activity: 80%
[7]
  residual activity: 50%
[8]
  residual activity: 4%
[5]
  residual activity: 79%
[6]
  residual activity: 26%

## CCOC(=O)c1c(C)[nH]c(/C=C2\C(=O)Nc3ccccc32)c1C
[1]
  residual activity: 90%
[2]
  residual activity: 93% (inactive)
[3]
  residual activity: 92%
[7]
  residual activity: 91%
[8]
  residual activity: 80%
[9]
  residual activity: 94%
[5]
  residual activity: 100%

## O=C(c1ccccc1)c1ccc(N2CCOCC2)cc1O
[1]
  residual activity: 94%
[2]
  residual activity: 112% (inactive)
[3]
  residual activity: 97%
[7]
  residual activity: 115%
[8]
  residual activity: 95%
[9]
  residual activity: 84%
[5]
  residual activity: 93%
[6]
  residual activity: 94%

## O=c1cc(N2CCNCC2)oc2c(-c3ccccc3)cccc12
[1]
  residual activity: 80%
[2]
  residual activity: 133% (inactive)
[3]
  residual activity: 98%
[8]
  residual activity: 91%
[4]
  residual activity: 103%
[10]
  residual activity: 99%
[5]
  residual activity: 88%
[6]
  residual activity: 87%

## Cn1c2ccccc2c2c3c(c4c5ccccc5n(CCC#N)c4c21)CNC3=O
[1]
  residual activity: 78%
[2]
  residual activity: 105% (inactive)
[7]
  residual activity: 45%
[8]
  residual activity: 61%
[4]
  residual activity: 81%
[5]
  residual activity: 72%
[6]
  residual activity: 93%

## O=C1Nc2ccc(Cl)cc2/C1=C/c1cc(Cl)c(O)c(Cl)c1
[2]
  residual activity: 100% (inactive)
[3]
  residual activity: 80%
[7]
  residual activity: 96%
[8]
  residual activity: 54%
[4]
  residual activity: 96%
[9]
  residual activity: 77%
[10]
  residual activity: 78%
[5]
  residual activity: 2%
[6]
  residual activity: -2%

## O=c1c(-c2ccc(F)cc2)c(-c2ccncc2)[nH]n1-c1ccc(Cl)cc1
[3]
  residual activity: 102%
[4]
  residual activity: 127%
[9]
  residual activity: 101%
[5]
  residual activity: 33%
[6]
  residual activity: 6%

## Nc1ncnc2[nH]nc(Nc3ccc(F)cc3)c12
[2]
  residual activity: 101% (inactive)
[7]
  residual activity: 93%
[8]
  residual activity: 21%
[4]
  residual activity: 99%
[9]
  residual activity: 116%
[10]
  residual activity: 107%
[5]
  residual activity: 56%
[6]
  residual activity: 16%

## CCN(CC)CCNC(=O)c1c(C)[nH]c(/C=C2\C(=O)Nc3ccc(Cl)cc32)c1C
[3]
  residual activity: 63%
[7]
  residual activity: 2%
[8]
  residual activity: -1%
[4]
  residual activity: 116%
[9]
  residual activity: 44%
[10]
  residual activity: 17%

## O=C(Nc1ccc(Cl)cc1)c1ccccc1NCc1ccncc1
[7]
  residual activity: 117%
[8]
  residual activity: 75%
[5]
  residual activity: 41%
[6]
  residual activity: 9%

## CCN1/C(=C/C(C)=O)Sc2ccc(OC)cc21
[1]
  residual activity: 70%
[5]
  residual activity: 81%
[6]
  residual activity: 77%

## O=C(NC(NC(=S)Nc1ccc(F)c([N+](=O)[O-])c1)C(Cl)(Cl)Cl)C(c1ccccc1)c1ccccc1 (centres undefined)
[1]
  residual activity: 95%
[8]
  residual activity: 100%
[4]
  residual activity: 126%
[9]
  residual activity: 96%
[10]
  residual activity: 100%
[5]
  residual activity: 92%

## CCCCc1c(-c2ccc(O)cc2)[nH]c2nccnc12
[7]
  residual activity: 56%
[8]
  residual activity: 51%
[10]
  residual activity: 99%
[5]
  residual activity: 84%
[6]
  residual activity: 71%

## O=C1Cc2c([nH]c3ccc([N+](=O)[O-])cc23)-c2ccccc2N1
[7]
  residual activity: 56%
[8]
  residual activity: 20%
[4]
  residual activity: 125%

## Nc1n[nH]c2nc3ccccc3nc12
[1]
  residual activity: 94%
[9]
  residual activity: 99%
[10]
  residual activity: 94%
[5]
  residual activity: 93%
[6]
  residual activity: 69%

## CSc1nc(-c2ccc(F)cc2)c(-c2ccnc(NC(C)c3ccccc3)c2)[nH]1 (centres undefined)
[2]
  residual activity: 96% (inactive)
[3]
  residual activity: 94%
[7]
  residual activity: 99%
[8]
  residual activity: 63%
[9]
  residual activity: 84%
[5]
  residual activity: 89%
[6]
  residual activity: 65%

## COc1ccc(Cl)cc1NC(=O)Nc1cc(C)nc2ccccc12
[2]
  residual activity: 94% (inactive)
[3]
  residual activity: 78%
[9]
  residual activity: 88%
[10]
  residual activity: 87%
[5]
  residual activity: 79%

## COc1cc2ncnc(Nc3cccc(Cl)c3)c2cc1OC
[7]
  residual activity: 30%
[8]
  residual activity: 3%
[4]
  residual activity: 103%
[9]
  residual activity: 89%
[10]
  residual activity: 101%
[6]
  residual activity: 72%

## NCCNc1ncc(C(N)=O)c(Nc2cccc(C(F)(F)F)c2)n1
[1]
  residual activity: 80%
[7]
  residual activity: 64%
[8]
  residual activity: 3%

## O=C(Nc1nc2ccccc2n1CCN1CCOCC1)c1cccc([N+](=O)[O-])c1
[1]
  residual activity: 76%
[9]
  residual activity: 83%
[10]
  residual activity: 55%

## Fc1ccc(-c2nc3n(c2-c2ccncc2)CCS3)cc1
[1]
  residual activity: 97%
[7]
  residual activity: 131%
[8]
  residual activity: 91%
[4]
  residual activity: 127%
[5]
  residual activity: 64%
[6]
  residual activity: 28%

## CN([C@@H](Cc1ccc(OS(=O)(=O)c2cccc3cnccc23)cc1)C(=O)N1CCN(c2ccccc2)CC1)S(=O)(=O)c1cccc2cnccc12
[2]
  residual activity: 100% (inactive)
[3]
  residual activity: 99%

## O=C1Nc2ccccc2/C1=C\c1c(Cl)[nH]c2ccccc12
[1]
  residual activity: 61%
[3]
  residual activity: 64%
[5]
  residual activity: 85%
[6]
  residual activity: 41%

## O=c1cc(N2CCOCC2)oc2c(-c3ccccc3)cccc12
[1]
  residual activity: 75%
[5]
  residual activity: 68%
[6]
  residual activity: 69%

## COc1ccc(-c2cnc3c(-c4ccsc4)cnn3c2)cc1
[4]
  residual activity: 122%
[5]
  residual activity: 86%
[6]
  residual activity: 97%

## O=C1NC(=O)C(c2cn(CCCn3ccnc3)c3ccccc23)=C1Nc1ccccc1
[4]
  residual activity: 101%
[5]
  residual activity: 78%
[6]
  residual activity: 71%

## CC(C)c1nn(-c2c(Cl)cccc2Cl)c2nc(Cc3ccc(OCCO)cc3)[nH]c(=O)c12
[1]
  residual activity: 93%
[3]
  residual activity: 97%
[8]
  residual activity: 93%
[4]
  residual activity: 104%
[10]
  residual activity: 129%
[5]
  residual activity: 79%
[6]
  residual activity: 76%

## CCCCc1c(-c2ccc(OC)cc2)[nH]c2nccnc12
[7]
  residual activity: 51%
[8]
  residual activity: 69%
[4]
  residual activity: 111%

## O=C1NC(=O)C(c2cn(CCCO)c3ncccc23)=C1c1cnccn1
[2]
  residual activity: 99% (inactive)
[3]
  residual activity: 90%
[9]
  residual activity: 95%
[10]
  residual activity: 83%
[5]
  residual activity: 91%
[6]
  residual activity: 78%

## N#C/C(=C\c1ccc(O)c(O)c1)C(=O)NCc1ccccc1
[7]
  residual activity: 104%
[8]
  residual activity: 73%
[9]
  residual activity: 89%
[5]
  residual activity: 82%

## Cc1cc(C)c(/C=C2\C(=O)Nc3ccccc32)[nH]1
[1]
  residual activity: 82%
[6]
  residual activity: 103%

## CC(C)N(CCC(=O)c1ccc2ccccc2c1)Cc1ccccc1
[1]
  residual activity: 86%
[9]
  residual activity: 85%
[10]
  residual activity: 88%
[5]
  residual activity: 75%
[6]
  residual activity: 81%

## CCOc1nc(NC(=O)Cc2cc(OC)ccc2OC)cc(N)c1C#N
[3]
  residual activity: 73%
[5]
  residual activity: 74%
[6]
  residual activity: 80%

## O=C1NC(=O)C(c2c[nH]c3ccccc23)=C1c1c[nH]c2ccccc12
[1]
  residual activity: 82%
[7]
  residual activity: 100%
[8]
  residual activity: 36%
[6]
  residual activity: 57%

## Nc1nccc(-c2c(-c3ccc(F)cc3)ncn2C2CCNCC2)n1
[3]
  residual activity: 77%
[7]
  residual activity: 78%
[8]
  residual activity: 11%
[4]
  residual activity: 130%
[5]
  residual activity: 64%
[6]
  residual activity: 21%

## O=S(=O)(NCCNC/C=C/c1ccc(Br)cc1)c1cccc2cnccc12
[7]
  residual activity: 116%

## COc1ccc(CNC(=O)Nc2ncc([N+](=O)[O-])s2)cc1
[1]
  residual activity: 70%
[7]
  residual activity: 10%
[8]
  residual activity: 13%
[4]
  residual activity: 100%
[5]
  residual activity: 78%
[6]
  residual activity: 72%
